Compound activity as filed in PubChem.
Compounds with a hit are over-represented: about 3.2% of the library has one in this group of screens.
CRFBP-R2 agonist: agonists of human CRF-binding protein/CRF-R2 receptor complex. HEK293 CRF-R2/CRF-BP, calcium dye fluorescence (FLIPR); percent of saturating CRF peptide response. activation, % at 13.2 µM. actives 0.46% (n = 350,000). AID 588473;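 active = activation of at least 50%, plus an integration ratio under a set limit after plate pattern correction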;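 also: plate controls were neutral control wells without compound for no effect and CRF at EC100 for full effect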
PfG6PD inh: PfG6PD (Plasmodium falciparum) enzyme inhibition; PfGluPho enzyme, NADPH resazurin-diaphorase fluorescence; inhibition, % at 20 µM; AID 504690; actives 0.78% (n = 350,000);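 active = inhibition reaching at least a set limit at 20 µM in the primary screen, cut at about 59% in these data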;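 also: 0% = DMSO wells with substrate and 100% = DMSO wells lacking glucose-6-phosphate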
aDG glyco act: increases alpha dystroglycan glycosylation. Pro5-aDG cells, alpha-DG glycosylation AlphaScreen (IIH6); 0% Pro5, 100% B10-LARGE cell signal. AID 624168. activation, % at 10 µM. actives 0.22% (n = 360,000);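 active = activation of at least 8% versus controls, or a plate z-score of at least 8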;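 also: Pro5 are CHO cells carrying HIG-tagged alpha-DG that lacks glycosylation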
FAS-TE inh: inhibitors of human fatty acid synthase thioesterase domain; P49327; recombinant FAS-TE, OMFH fluorogenic substrate, fluorescence endpoint; inhibition, % at 15 µM; actives 0.67% (n = 360,000);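 active = compounds whose normalised, plate-corrected inhibition of enzyme fluorescence in the single-dose primary screen is 50% or more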;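 also: 0% = DMSO with enzyme and 100% = substrate without enzyme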
H9c2 protect: protects H9c2 cardiomyocytes from peroxide injury. H2O2 injury protection, ATPLite, 2 h. protection from H2O2 cell death, % at 20 µM. actives 0.63% (n = 360,000);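 active = compounds giving at least 50% protection of heart cells from peroxide-induced death in the single-dose screen, raw or plate-pattern-corrected value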;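 also: 0% = DMSO wells with peroxide and 100% = DMSO wells without peroxide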
CRFBP-R2 block: antagonists of CRF-binding protein/CRF-R2 receptor complex | inhibition, % at 11.8 µM | HEK293 CRF-R2/CRF-BP, CRF-induced calcium fluorescence | actives 0.59% (n = 350,000) | AID 588475;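 active = inhibition of the ligand-induced calcium signal above about 50% at the single tested concentration, limit read from the data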
Starred values were filed as active, the others as inactive.

SMILES | CRFBP-R2 agonist | PfG6PD inh | aDG glyco act | FAS-TE inh | H9c2 protect | CRFBP-R2 block
CC(=O)Nc1sc2c(c1-c1nc3ccccc3s1)CCN(C(C)C)C2 | 80* | 45 | 0 | -29 | -6 | -64
C[C@H](NC(=O)Nc1ccc2c(c1)OCCO2)C(=O)O | -1 | -9 | 0 | -4 | 1 | 96*
O=C(NCCOC(=O)C1COc2ccccc2O1)c1cccnc1 (stereo unspecified) | 64* | -6 | 0 | -8 | 12 | -91
C=C[C@@]1(C)CC(=O)[C@]2(O)[C@@]3(C)[C@@H](O)CCC(C)(C)[C@@H]3[C@H](O)[C@H](OC(C)=O)[C@@]2(C)O1 | 2 | 10 | 0 | -2 | 71* | 28
OC(CNCCN1CCNCC1)Cc1ccccc1 (stereo unspecified) | 0 | 16 | 0 | -2 | -2 | 1
OCCN1CCN(C(=S)c2ccc(Cl)cc2)CC1 | -1 | 56 | 0 | -7 | 11 | -6
Nc1nc(Nc2ccccc2Cl)cc(=O)[nH]1 | 0 | 1 | 0 | -4 | -2 | 100*
O=C(c1ccc([N+](=O)[O-])cc1)N(Cc1ccccc1)Cc1ccccc1 | 5 | 8 | 1 | 21 | 1 | 68*
O=C(CCc1ccccc1)Nc1ccc2ccccc2n1 | -1 | 20 | 0 | 4 | 1 | -8
COCCN(C(=O)CSc1nnc(C)n1-c1ccc(C)cc1)c1c(N)n(Cc2ccccc2)c(=O)[nH]c1=O | -1 | -1 | 0 | -6 | -1 | 3
COc1ccc(COc2cc(-c3cccc(OC)c3)nc3ccc(NC(=O)c4ccc(OC)cc4)cc23)cc1 | 0 | 1 | -1 | 34 | 58* | -10
CN(C(=O)CCS(=O)(=O)c1ccc2c(c1)oc(=O)n2C)C1CCCCC1 | -1 | -4 | 0 | -2 | -3 | 68*
CN1CC=C2C(C#N)=C(N)C(C#N)(C#N)C(CCc3ccccc3)C2C1 (stereo unspecified) | 59* | 8 | 0 | -14 | 12 | -59
CC(=O)N1CCCC(C(=O)c2ccc(Oc3ccccc3)cc2)C1 (stereo unspecified) | 0 | -8 | 0 | -5 | -7 | -3
Cc1ccc2nc(NCCC(=O)O)nc(-c3ccccc3)c2c1 | 146* | -28 | 0 | -6 | -8 | 38
O=[N+]([O-])c1ccc(NN=C(Oc2ccccc2)c2ccc([N+](=O)[O-])cc2)cc1 | 29 | 8 | 0 | -30 | -6 | -59
CC1(OC(=O)C2CCCC2)C(=O)C=C2C=C(c3ccsc3)N(C3CCCCC3)C=C2C1=O (stereo unspecified) | 0 | 42 | 0 | -13 | 26 | 6
Cc1ccc(NC(=O)c2ccc(S(=O)(=O)N3CCC(C)CC3)cc2)cc1 | 0 | 1 | 0 | -3 | -10 | 5
O=C(c1ccc(N2CN(C(=O)c3ccco3)c3nc4ccccc4nc32)cc1)N1CCOCC1 | 3 | -4 | 0 | 12 | 72* | -14
O=C(CN1CCN(S(=O)(=O)c2ccccc2)CC1)Nc1ccc([N+](=O)[O-])cc1 | -1 | 12 | 0 | 7 | 4 | 11
Cc1ccc(C(=O)Nc2ccc(O)cc2C(=O)O)cc1C | 0 | 56 | 0 | -7 | -12 | 8
CC(C)(C)OC(=O)NCc1ccc(NC(=O)c2nc[nH]c2C(=O)NCCCCNC(=O)c2[nH]cnc2C(=O)Nc2ccc(CNC(=O)OC(C)(C)C)cc2)cc1 | 6 | -15 | 0 | -7 | 67* | 16
O=C(NCc1ccc2c3c(cccc13)C(=O)N2)c1cccs1 | 2 | 11 | 0 | -3 | 37 | -12
Cn1c(SCC(=O)N/N=C/c2cc([N+](=O)[O-])ccc2O)nnc1-c1ccccc1 | 62* | -24 | 0 | 47 | 24 | -43
COc1ccc(-c2cc(C(F)F)n3ncc(C(=O)Nc4ccc(C(=O)N5CCOCC5)cc4)c3n2)cc1 | -1 | 11 | 0 | 8 | 71* | 16
CCc1cccc(OCC(=O)Nc2ccc(C)c(S(=O)(=O)N3CCCCCC3)c2)c1 | 9 | 8 | 0 | 19 | -20 | 3
Nc1[nH]n2c(=O)cc(-c3ccccc3)nc2c1N=Nc1ccccc1 | -3 | -15 | 3 | 3 | 15 | 19
O=S(=O)(NC1CCSc2ccccc21)c1ccc(Cl)nc1 (stereo unspecified) | -2 | 29 | 0 | 4 | 2 | 1
